# Results reported in PubChem BioAssay (EPA / NIEHS).
# Inconclusive results are not listed. Active and inactive are the calls of the source. Rule for the calls: active = hit-call score of the fitted dose curve at least 0.9, where 1 is the maximum; inconclusive = response in the unintended direction; inactive = score below 0.9.
# Assays:
# [1] = target: human Protein Tyrosine Phosphatase Non-receptor Type 1 (PTPN1), PTPN1 (gene 5770) (UniProt P18031); assay: NVS_ENZ_hPTPN1: NovaScreen (NVS) Enzymatic Assay for human Protein Tyrosine Phosphatase Non-receptor Type 1 (PTPN1) (AID 2283201)
# Summary of the method: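 Chemicals were first tested in duplicate at 25 uM, and those passing threshold went on to singleton concentration series topping at 50 uM. Recombinant enzyme, specific substrate, product separated by mobility shift, fluorescence read at 1.33 h; activity loss relative to DMSO.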
# [2] = target: human Sirtuin 1 (SIRT1), SIRT1 (gene 23411) (UniProt Q96EB6); assay: NVS_ENZ_hSIRT1: NovaScreen (NVS) Enzymatic Assay for human Sirtuin 1 (SIRT1) (AID 2283219)
# Summary of the method: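 Cell-free recombinant SIRT1 with a fluorescent substrate; substrate and product separated by electrophoretic mobility shift and read by fluorescence intensity, 1 h after dosing. Primary screen at 25 uM in duplicate; hits re-run in concentration-response up to 50 uM, relative to DMSO.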
# [3] = target: Tyrosine-protein phosphatase non-receptor type 12 (Homo sapiens) (UniProt Q05209); assay: NVS_ENZ_hPTPN12: NovaScreen (NVS) Enzymatic Assay for human Protein Tyrosine Phosphatase Non-receptor Type 12 (PTPN12) (AID 2283204)
# Summary of the method: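 Single-concentration duplicates (25 uM) preceded singleton concentration-response up to 50 uM for chemicals passing threshold. Cell-free recombinant PTPN12 activity was read 1.33 h after dosing via fluorescence after mobility-shift separation; loss of signal versus DMSO.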
# [4] = target: Tyrosine-protein phosphatase non-receptor type 13 (Homo sapiens) (UniProt Q12923); assay: NVS_ENZ_hPTPN13: NovaScreen (NVS) Enzymatic Assay for human Protein Tyrosine Phosphatase Non-receptor Type 13 (PTPN13) (AID 2283205)
# Summary of the method: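 Screened first at a single 25 uM in duplicate; compounds passing the threshold (e.g. 30% inhibition) were rerun in concentration series, top 50 uM. Recombinant enzyme, fluorescent substrate, mobility-shift separation, 0.5 h read. Data fitted as inhibition relative to DMSO.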
# [5] = target: Serine/threonine-protein phosphatase PP1-alpha catalytic subunit (Homo sapiens) (UniProt P62136); assay: NVS_ENZ_hPPP1CA: NovaScreen (NVS) Enzymatic Assay for human Protein Phosphatase 1 Aatalytic subunit Alpha (PPP1CA) (AID 2283200)
# Summary of the method: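 Chemicals were first screened in duplicate at 25 uM, and those passing threshold (e.g. 30% inhibition) were run as concentration series to 50 uM. Cell-free recombinant protein, 1.33 h read, fluorescent substrate/product mobility-shift detection, normalised to DMSO.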
# [6] = target: rabbit Imidazoline 2 Central (I2C), CKB (gene 100009085) (UniProt P00567); assay: NVS_ENZ_rabI2C: NovaScreen (NVS) Enzymatic Assay for rabbit Imidazoline 2 Central (I2C) (AID 2283228)
# Summary of the method: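 Rabbit brain membranes, cell-free; readout by filter-based scintillation counting 1.5 hours after dosing, loss of signal vs DMSO. Initial duplicate test at 25 uM, then concentration-response with 50 uM top concentration.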
# [7] = target: human Protein Tyrosine Phosphatase Non-receptor Type 9 (PTPN9), PTPN9 (gene 5780) (UniProt P43378); assay: NVS_ENZ_hPTPN9: NovaScreen (NVS) Enzymatic Assay for human Protein Tyrosine Phosphatase Non-receptor Type 9 (PTPN9) (AID 2283209)
# Summary of the method: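 Sf9-expressed enzyme in a cell-free assay, fluorescence read 1.33 h after dosing with mobility-shift separation of substrate and product. Tested at 25 uM in duplicate, then up to 50 uM; signal loss versus DMSO.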
# [8] = target: human Protein Tyrosine Phosphatase Receptor Type F (PTPRF), PTPRF (gene 5792) (UniProt P10586); assay: NVS_ENZ_hPTPRF: NovaScreen (NVS) Enzymatic Assay for human Protein Tyrosine Phosphatase Receptor Type F (PTPRF) (AID 2283213)
# Summary of the method: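 Cell-free fluorescence enzyme assay with recombinant protein and substrate; product separated by electrophoretic mobility shift. Read 1 h after dosing, single 25 uM duplicate screen, then concentration-response up to 50 uM; loss of signal vs DMSO.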
# [9] = target: human Protein Tyrosine Phosphatase Receptor Type M (PTPRM), PTPRM (gene 5797) (UniProt P28827); assay: NVS_ENZ_hPTPRM: NovaScreen (NVS) Enzymatic Assay for human Protein Tyrosine Phosphatase Receptor Type M (PTPRM) (AID 2283215)
# Summary of the method: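 Read-out is fluorescence after electrophoretic separation of substrate and product, taken 1.33 h post-dosing with recombinant enzyme. Compounds screened at 25 uM in duplicate, then concentration series for actives; activity as signal loss relative to DMSO.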
# [10] = target: human Sirtuin 2 (SIRT2), SIRT2 (gene 22933) (UniProt Q8IXJ6); assay: NVS_ENZ_hSIRT2: NovaScreen (NVS) Enzymatic Assay for human Sirtuin 2 (SIRT2) (AID 2283217)
# Summary of the method: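 Single-point duplicate screen at 25 uM, then concentration-response (max 50 uM) for chemicals passing threshold. Enzyme activity of recombinant human SIRT2 measured after 1 hr by fluorescence with mobility-shift separation of product; DMSO baseline.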
# [11] = target: human SRC Proto-Oncogene, Non-receptor Tyrosine Kinase (SRC), SRC (gene 6714) (UniProt P12931); assay: NVS_ENZ_hSRC: NovaScreen (NVS) Enzymatic Assay for human SRC Proto-Oncogene, Non-receptor Tyrosine Kinase (SRC) (AID 2283223)
# Summary of the method: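 Compounds passing 30% inhibition at 25 uM (duplicate) were titrated to a top concentration of 50 uM. Enzyme activity read by fluorescence with mobility-shift substrate/product separation after 1 h; DMSO baseline.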
# [12] = target: human Protein Tyrosine Phosphatase Non-receptor Type 6 (PTPN6), PTPN6 (gene 5777) (UniProt P29350); assay: NVS_ENZ_hPTPN6: NovaScreen (NVS) Enzymatic Assay for human Protein Tyrosine Phosphatase Non-receptor Type 6 (PTPN6) (AID 2283210)
# Summary of the method: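 Recombinant human PTPN6 from SF9 cells, enzyme activity followed by fluorescence after mobility-shift separation of substrate and product at 1.33 h. Chemicals first tested at a single 25 uM in duplicate, then confirmed across concentration series; loss of signal relative to DMSO.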
# [13] = target: Tyrosine-protein phosphatase non-receptor type 11 (Homo sapiens) (UniProt Q06124); assay: NVS_ENZ_hPTPN11: NovaScreen (NVS) Enzymatic Assay for human Protein Tyrosine Phosphatase Non-receptor Type 11 (PTPN11) (AID 2283202)
# Summary of the method: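 Compounds first tested in duplicate at 25 uM; those reaching ~30% inhibition rerun in singleton concentration-response, top 50 uM. Phosphatase activity measured after 0.5 h by fluorescence with mobility-shift separation, relative to DMSO.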
# [14] = target: Tyrosine-protein phosphatase non-receptor type 14 (Homo sapiens) (UniProt Q15678); assay: NVS_ENZ_hPTPN14: NovaScreen (NVS) Enzymatic Assay for human Protein Tyrosine Phosphatase Non-receptor Type 14 (PTPN14) (AID 2283206)
# Summary of the method: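 Fluorescent substrate turnover by recombinant human PTPN14 was measured 0.5 h after compound addition, with substrate and product separated by mobility shift. Single-point screening at 25 uM, then concentration-response up to 50 uM for chemicals meeting threshold (e.g., 30% inhibition).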
# [15] = target: human Protein Tyrosine Phosphatase Receptor Type B (PTPRB), PTPRB (gene 5787) (UniProt P23467); assay: NVS_ENZ_hPTPRB: NovaScreen (NVS) Enzymatic Assay for human Protein Tyrosine Phosphatase Receptor Type B (PTPRB) (AID 2283211)
# Summary of the method: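 Recombinant human PTPRB with a fluorescent substrate, product separated by electrophoretic mobility shift; read 1 h after dosing. Primary screen in duplicate at 25 uM; actives then retested in concentration series; loss of signal versus DMSO.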
# [16] = target: human Rho Associated Coiled-coil Containing Protein Kinase 1 (ROCK1), ROCK1 (gene 6093) (UniProt Q13464); assay: NVS_ENZ_hROCK1: NovaScreen (NVS) Enzymatic Assay for human Rho Associated Coiled-coil Containing Protein Kinase 1 (ROCK1) (AID 2283214)
# Summary of the method: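 Compounds first run in duplicate at 25 uM against recombinant human ROCK1, then followed in concentration series. Kinase activity was read 1 h post-dosing by fluorescence with mobility-shift separation, as signal loss relative to DMSO.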
# [17] = target: human Sirtuin 3 (SIRT3), SIRT3 (gene 23410) (UniProt Q9NTG7); assay: NVS_ENZ_hSIRT3: NovaScreen (NVS) Enzymatic Assay for human Sirtuin 3 (SIRT3) (AID 2283222)
# Summary of the method: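 Cell-free enzyme assay with recombinant protein and fluorescent substrate, product separated by electrophoretic mobility shift; read 1 hour after dosing. Screened in duplicate at 25 uM, then singleton concentration-response up to 50 uM; loss of signal versus DMSO.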
# [18] = target: human Tropomyosin Receptor Kinase A (TRKA), NTRK1 (gene 4914) (UniProt P04629); assay: NVS_ENZ_hTrkA: NovaScreen (NVS) Enzymatic Assay for human Tropomyosin Receptor Kinase A (TRKA) (AID 2283224)
# Summary of the method: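 Compounds were screened at 25 uM in duplicate, then concentration series to a 50 uM top for those meeting threshold (e.g. 30% inhibition). Enzyme was recombinant human TrkA, incubated 1 h. Product formation was quantified by fluorescence after mobility-shift separation.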
# [19] = target: human Protein Tyrosine Phosphatase Non-receptor Type 4 (PTPN4), PTPN4 (gene 5775) (UniProt P29074); assay: NVS_ENZ_hPTPN4: NovaScreen (NVS) Enzymatic Assay for human Protein Tyrosine Phosphatase Non-receptor Type 4 (PTPN4) (AID 2283208)
# Summary of the method: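 Screened in duplicate at 25 uM, with hits then titrated to a top concentration of 50 uM. Recombinant Sf9-derived PTPN4 turnover was read by fluorescence with electrophoretic separation, 1.33 h after compound addition. DMSO served as baseline.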
# [20] = target: human Vascular Endothelial Growth Factor Receptor 1 (VEGFR1), FLT1 (gene 2321) (UniProt P17948); assay: NVS_ENZ_hVEGFR1: NovaScreen (NVS) Enzymatic Assay for human Vascular Endothelial Growth Factor Receptor 1 (VEGFR1) (AID 2283226)
# Summary of the method: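 Kinase activity of recombinant human VEGFR1 was read by fluorescence after electrophoretic separation of product from substrate, 1 h post-dosing; initial duplicate single-point testing at 25 uM, followed by concentration-series follow-up, with DMSO as baseline.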
# human Protein Tyrosine Phosphatase Non-receptor Type 1 (PTPN1), PTPN1 (gene 5770), sequence (P18031 whole entry, looked up): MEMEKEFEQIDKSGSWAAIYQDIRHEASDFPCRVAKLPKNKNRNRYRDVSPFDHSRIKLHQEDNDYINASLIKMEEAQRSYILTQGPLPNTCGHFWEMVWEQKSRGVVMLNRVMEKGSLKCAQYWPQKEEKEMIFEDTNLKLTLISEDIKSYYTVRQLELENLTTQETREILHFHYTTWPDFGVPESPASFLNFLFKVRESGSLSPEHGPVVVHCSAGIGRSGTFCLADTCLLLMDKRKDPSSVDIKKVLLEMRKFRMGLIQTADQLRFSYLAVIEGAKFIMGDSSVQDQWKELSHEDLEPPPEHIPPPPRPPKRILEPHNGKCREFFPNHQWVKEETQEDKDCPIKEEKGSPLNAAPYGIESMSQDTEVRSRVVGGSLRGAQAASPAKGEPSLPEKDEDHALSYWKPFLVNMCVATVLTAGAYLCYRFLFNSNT
# human Protein Tyrosine Phosphatase Non-receptor Type 6 (PTPN6), PTPN6 (gene 5777), sequence (P29350 whole entry, looked up): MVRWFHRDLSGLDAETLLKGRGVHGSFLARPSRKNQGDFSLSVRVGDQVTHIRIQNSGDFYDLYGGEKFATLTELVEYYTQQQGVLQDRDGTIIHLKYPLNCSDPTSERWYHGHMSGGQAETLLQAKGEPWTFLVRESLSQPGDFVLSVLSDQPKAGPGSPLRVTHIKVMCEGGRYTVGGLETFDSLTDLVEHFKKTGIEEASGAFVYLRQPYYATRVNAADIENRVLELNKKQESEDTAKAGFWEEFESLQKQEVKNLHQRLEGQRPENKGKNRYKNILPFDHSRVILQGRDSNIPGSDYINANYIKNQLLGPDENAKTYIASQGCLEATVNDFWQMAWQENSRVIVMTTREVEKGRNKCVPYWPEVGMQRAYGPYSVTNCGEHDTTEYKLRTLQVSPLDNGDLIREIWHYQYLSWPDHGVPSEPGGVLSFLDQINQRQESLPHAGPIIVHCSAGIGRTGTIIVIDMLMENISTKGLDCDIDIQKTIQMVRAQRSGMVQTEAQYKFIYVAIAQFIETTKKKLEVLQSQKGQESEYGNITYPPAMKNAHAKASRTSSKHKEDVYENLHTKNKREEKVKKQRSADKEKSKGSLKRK
# Tyrosine-protein phosphatase non-receptor type 13 (Homo sapiens), sequence (Q12923 whole entry, looked up): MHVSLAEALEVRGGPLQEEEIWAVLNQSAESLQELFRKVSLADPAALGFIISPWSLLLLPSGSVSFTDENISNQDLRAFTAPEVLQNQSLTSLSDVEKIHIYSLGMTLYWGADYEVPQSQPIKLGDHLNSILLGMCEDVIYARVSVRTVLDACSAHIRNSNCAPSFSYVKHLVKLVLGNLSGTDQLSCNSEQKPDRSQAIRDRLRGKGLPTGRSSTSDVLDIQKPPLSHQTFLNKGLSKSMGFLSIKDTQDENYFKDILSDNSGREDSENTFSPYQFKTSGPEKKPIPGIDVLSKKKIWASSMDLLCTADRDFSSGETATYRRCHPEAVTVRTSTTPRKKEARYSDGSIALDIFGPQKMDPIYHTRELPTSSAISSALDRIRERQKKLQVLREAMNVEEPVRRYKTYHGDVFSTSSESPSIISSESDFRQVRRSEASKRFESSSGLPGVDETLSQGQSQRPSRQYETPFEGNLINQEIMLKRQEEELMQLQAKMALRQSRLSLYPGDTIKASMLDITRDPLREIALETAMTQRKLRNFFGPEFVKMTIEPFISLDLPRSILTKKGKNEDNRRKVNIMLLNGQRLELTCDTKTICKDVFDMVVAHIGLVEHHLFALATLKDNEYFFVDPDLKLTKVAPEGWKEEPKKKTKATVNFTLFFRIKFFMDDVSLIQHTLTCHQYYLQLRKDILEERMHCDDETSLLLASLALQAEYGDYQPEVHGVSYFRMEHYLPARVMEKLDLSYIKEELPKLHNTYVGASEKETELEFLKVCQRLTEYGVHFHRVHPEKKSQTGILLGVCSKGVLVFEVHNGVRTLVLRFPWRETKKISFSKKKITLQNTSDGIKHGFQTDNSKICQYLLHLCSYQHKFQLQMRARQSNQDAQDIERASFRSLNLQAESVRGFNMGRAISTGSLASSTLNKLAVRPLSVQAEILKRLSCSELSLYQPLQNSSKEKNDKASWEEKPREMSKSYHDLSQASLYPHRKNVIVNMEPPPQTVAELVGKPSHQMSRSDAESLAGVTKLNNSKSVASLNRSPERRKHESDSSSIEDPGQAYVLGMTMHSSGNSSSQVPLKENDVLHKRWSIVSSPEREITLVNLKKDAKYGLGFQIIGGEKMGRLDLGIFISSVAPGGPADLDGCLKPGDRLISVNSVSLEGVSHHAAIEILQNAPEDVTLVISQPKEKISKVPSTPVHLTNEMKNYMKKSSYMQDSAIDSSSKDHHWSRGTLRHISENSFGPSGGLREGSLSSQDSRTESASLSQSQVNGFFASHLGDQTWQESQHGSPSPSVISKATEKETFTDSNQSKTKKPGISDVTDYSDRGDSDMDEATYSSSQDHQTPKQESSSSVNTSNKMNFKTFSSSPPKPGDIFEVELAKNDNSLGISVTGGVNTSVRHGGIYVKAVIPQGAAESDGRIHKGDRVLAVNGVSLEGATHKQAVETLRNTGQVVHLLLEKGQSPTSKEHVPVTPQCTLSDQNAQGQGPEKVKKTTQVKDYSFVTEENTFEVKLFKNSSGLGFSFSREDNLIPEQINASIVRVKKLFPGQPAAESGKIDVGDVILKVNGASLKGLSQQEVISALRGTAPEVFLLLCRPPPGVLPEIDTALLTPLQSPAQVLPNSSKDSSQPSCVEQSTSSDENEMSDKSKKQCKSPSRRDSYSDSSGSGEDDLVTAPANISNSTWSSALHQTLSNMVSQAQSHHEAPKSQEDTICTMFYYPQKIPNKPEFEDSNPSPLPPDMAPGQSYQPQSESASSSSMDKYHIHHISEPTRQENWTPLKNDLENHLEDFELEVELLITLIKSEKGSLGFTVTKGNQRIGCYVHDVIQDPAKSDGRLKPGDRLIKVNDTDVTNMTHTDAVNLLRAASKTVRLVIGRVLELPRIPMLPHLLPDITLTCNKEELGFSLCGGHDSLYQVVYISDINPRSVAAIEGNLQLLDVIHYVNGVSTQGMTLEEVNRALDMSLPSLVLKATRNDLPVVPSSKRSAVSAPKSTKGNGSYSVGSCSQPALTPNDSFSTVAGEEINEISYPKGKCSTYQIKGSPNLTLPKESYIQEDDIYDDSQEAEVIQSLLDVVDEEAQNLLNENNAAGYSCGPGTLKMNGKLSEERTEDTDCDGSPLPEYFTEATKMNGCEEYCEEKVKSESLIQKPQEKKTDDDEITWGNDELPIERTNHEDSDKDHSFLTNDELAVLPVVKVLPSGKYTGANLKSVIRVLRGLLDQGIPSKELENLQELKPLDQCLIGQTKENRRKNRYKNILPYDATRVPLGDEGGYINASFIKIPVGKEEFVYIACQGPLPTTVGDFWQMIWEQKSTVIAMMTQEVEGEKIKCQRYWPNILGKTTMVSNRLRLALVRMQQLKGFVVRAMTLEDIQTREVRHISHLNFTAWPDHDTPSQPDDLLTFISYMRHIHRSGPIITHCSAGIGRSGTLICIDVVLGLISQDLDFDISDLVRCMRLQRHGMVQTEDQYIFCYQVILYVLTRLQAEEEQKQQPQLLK
# human Sirtuin 3 (SIRT3), SIRT3 (gene 23410), sequence (Q9NTG7 whole entry, looked up): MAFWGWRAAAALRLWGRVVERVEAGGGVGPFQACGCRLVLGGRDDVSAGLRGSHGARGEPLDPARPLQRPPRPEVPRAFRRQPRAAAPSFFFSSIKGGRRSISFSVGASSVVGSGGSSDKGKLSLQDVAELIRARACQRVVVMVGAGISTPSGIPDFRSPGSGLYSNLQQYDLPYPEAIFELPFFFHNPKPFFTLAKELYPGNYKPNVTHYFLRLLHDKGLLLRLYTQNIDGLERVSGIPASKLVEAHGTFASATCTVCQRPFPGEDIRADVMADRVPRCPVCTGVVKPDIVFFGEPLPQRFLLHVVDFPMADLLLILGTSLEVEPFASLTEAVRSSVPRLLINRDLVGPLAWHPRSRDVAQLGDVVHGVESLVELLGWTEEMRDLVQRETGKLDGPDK
# Serine/threonine-protein phosphatase PP1-alpha catalytic subunit (Homo sapiens), sequence (P62136 whole entry, looked up): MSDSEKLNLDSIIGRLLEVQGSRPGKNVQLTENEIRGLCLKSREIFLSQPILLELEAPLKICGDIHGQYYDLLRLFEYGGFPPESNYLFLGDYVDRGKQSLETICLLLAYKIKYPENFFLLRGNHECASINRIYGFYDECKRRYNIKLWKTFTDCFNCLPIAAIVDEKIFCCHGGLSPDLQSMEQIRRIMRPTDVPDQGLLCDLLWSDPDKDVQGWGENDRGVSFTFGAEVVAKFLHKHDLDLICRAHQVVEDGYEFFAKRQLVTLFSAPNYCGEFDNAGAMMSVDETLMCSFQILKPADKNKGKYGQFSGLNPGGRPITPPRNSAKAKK
# human Protein Tyrosine Phosphatase Non-receptor Type 9 (PTPN9), PTPN9 (gene 5780), sequence (P43378 whole entry, looked up): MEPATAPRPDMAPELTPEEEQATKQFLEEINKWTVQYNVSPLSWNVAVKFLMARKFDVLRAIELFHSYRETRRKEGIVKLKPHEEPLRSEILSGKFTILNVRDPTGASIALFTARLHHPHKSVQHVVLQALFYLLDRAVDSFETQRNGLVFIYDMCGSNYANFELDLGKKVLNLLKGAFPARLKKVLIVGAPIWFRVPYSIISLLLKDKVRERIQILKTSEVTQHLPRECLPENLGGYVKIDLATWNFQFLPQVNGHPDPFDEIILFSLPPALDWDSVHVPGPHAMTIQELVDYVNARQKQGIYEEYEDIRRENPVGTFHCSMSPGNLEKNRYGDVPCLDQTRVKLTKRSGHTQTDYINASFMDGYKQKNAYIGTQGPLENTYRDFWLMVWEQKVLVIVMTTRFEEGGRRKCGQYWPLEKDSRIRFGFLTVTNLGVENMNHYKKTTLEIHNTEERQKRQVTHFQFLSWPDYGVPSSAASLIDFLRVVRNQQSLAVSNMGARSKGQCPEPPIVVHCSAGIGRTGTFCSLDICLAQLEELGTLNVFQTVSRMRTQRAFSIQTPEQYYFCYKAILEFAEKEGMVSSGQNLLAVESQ
structure (smiles),measurement,setting,value
CCc1cccc(CC)c1N,outcome,[1],inactive
same,outcome,[2],inactive
CCCCCCCCCC,outcome,[3],inactive
OC(CCl)CCl,outcome,[4],inactive
CCCCCCCCN(C)C,outcome,[5],inactive
same,outcome,[6],inactive
O=C(O)c1ccc2c(c1)nc(C(=O)NC1CCN(C3CC3)CC1)n2Cc1cc(-c2ccc(Cl)s2)on1,AC50,[4],257 nM (active)
same,outcome,[7],inactive
same,outcome,[8],inactive
same,outcome,[9],inactive
same,outcome,[10],inactive
same,outcome,[11],inactive
O=S1(=O)CCCO1,outcome,[12],inactive
CC1(C)C(=O)N(Cl)C(=O)N1Cl,outcome,[12],inactive
CCCC(CCC)C(=O)O,outcome,[1],inactive
same,outcome,[13],inactive
same,outcome,[4],inactive
same,outcome,[14],inactive
same,outcome,[7],inactive
same,outcome,[15],inactive
same,outcome,[16],inactive
same,outcome,[10],inactive
same,outcome,[2],inactive
same,outcome,[17],inactive
same,outcome,[11],inactive
same,outcome,[18],inactive
O=C(NO)C1(NS(=O)(=O)c2ccc(Oc3ccc(F)cc3)cc2)CCOCC1,outcome,[1],inactive
same,outcome,[19],inactive
same,outcome,[20],inactive
C[C@]12C=CC(=O)C=C1CC[C@H]1[C@@H]3C[C@@H](O)[C@](O)(C(=O)CO)[C@@]3(C)C[C@H](O)[C@@]12F,outcome,[5],inactive
same,outcome,[12],inactive
c1ccc(C(O[C@@H]2CCCN(CCc3ccc4c(c3)OCO4)C2)c2ccccc2)cc1,outcome,[5],inactive
same,AC50,[6],4090 nM (active)
OCCOCCOCCO,outcome,[13],inactive
same,outcome,[3],inactive
same,outcome,[12],inactive
CC(C)CCCCCCOC(=O)C1CCCCC1C(=O)OCCCCCCC(C)C (centres undefined),outcome,[5],inactive
OC[C@H]1O[C@@H]2O[C@H]3[C@H](O)[C@@H](O)[C@@H](O[C@H]4[C@H](O)[C@@H](O)[C@@H](O[C@H]5[C@H](O)[C@@H](O)[C@@H](O[C@H]6[C@H](O)[C@@H](O)[C@@H](O[C@H]7[C@H](O)[C@@H](O)[C@@H](O[C@H]1[C@H](O)[C@H]2O)O[C@@H]7CO)O[C@@H]6CO)O[C@@H]5CO)O[C@@H]4CO)O[C@@H]3CO,outcome,[7],inactive
same,outcome,[12],inactive
COCc1nnc(-c2ccc[n+]([O-])c2)n1-c1c(Cl)c(Cl)cc2[nH]c(=O)c(=O)[nH]c12,outcome,[10],inactive
Cn1cc[nH]c1=S,outcome,[17],inactive
CC(C)c1nnc2ccc(-c3ocnc3-c3cc(F)ccc3F)cn12,outcome,[17],inactive
Cn1c(=O)c2[nH]cnc2n(C)c1=O,outcome,[11],inactive
CCN(CC)C(=S)SSC(=S)N(CC)CC,outcome,[18],inactive
